ELG1 genotoxic – genotoxicity induction in ELG1-luciferase HEK293T cells; HEK293T ELG1-luciferase reporter, luminescence, 16 h; Potency, µM (top dose mostly 46 µM), most hits filed as activators; hit rate 1.3% among 330,000; also: nearly all actives have a fitted effect of over 60% in size
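Luminescence read-out: rising ELG1-luciferase signal, reflecting elevated ELG1 protein under genetic stress, flags genotoxic compounds. Cells were treated for 16 hr at 37 °C before ONE-Glo detection.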
Luc counter – counter-screen: inhibitors of Kinase-Glo firefly luciferase; Potency, µM (top dose mostly 38.3 µM), usual class: inhibitors; Q27757; hit rate 0.28% among 200,000; Kinase-Glo luciferase, ATP luminescence, 8 min; also: nearly all actives have a fitted effect of over 60% in size
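Substrate mix (final 50 mM imidazole pH 7.2, 50 mM KCl, 7 mM MgCl2, 10 uM ATP, 0.01% Tween 20, 0.05% BSA) plus pin-tool compound, then Kinase-Glo detection mix; 8 min ambient, luminescence read.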
FLuc counter – inhibits or activates purified firefly luciferase, miR-21 counter-screen; hit rate 6.9% among 360,000; P08659; purified FLuc, Km substrates, luminescence inhibition; Potency, µM (series often up to 57.5 µM), usual class: inhibitors; AID 588342; also: nearly all actives have a fitted effect of over 55% in size
Target sequence (P08659 whole entry, looked up): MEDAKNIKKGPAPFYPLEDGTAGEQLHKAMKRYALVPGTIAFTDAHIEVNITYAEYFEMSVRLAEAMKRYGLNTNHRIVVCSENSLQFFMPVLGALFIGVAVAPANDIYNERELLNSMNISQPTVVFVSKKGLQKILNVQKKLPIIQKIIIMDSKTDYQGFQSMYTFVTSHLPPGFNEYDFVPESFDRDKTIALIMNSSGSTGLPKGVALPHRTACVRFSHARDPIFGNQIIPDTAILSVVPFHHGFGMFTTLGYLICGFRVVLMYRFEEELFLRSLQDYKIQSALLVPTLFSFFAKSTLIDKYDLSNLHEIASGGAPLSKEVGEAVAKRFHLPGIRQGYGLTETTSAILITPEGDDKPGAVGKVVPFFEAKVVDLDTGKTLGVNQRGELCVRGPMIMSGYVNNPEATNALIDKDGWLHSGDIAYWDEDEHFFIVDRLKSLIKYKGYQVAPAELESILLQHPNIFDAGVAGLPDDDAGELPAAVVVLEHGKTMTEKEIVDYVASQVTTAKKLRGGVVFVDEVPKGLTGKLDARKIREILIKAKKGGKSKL
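Biochemical qHTS of compounds, final roughly 60 µM downward over six points, against 10 nM purified firefly luciferase using Km concentrations of substrates (10 uM D-luciferin, 10 uM ATP) in Tris acetate pH 7.5 buffer; luminescence output.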
NPC1 promoter act – activates the NPC1 promoter; Huh7 NPC1 promoter luciferase reporter, 24 h; Potency, µM (doses to about 9.22 µM), usual class: activators; hit rate 2.4% among 320,000; also: nearly all actives have a fitted effect of over 60% in size
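Cells: Huh7 expressing luciferase under the NPC1 promoter, 1500/well. Seeded 2 h, compound added, incubated 24 h at 37 °C. Luciferase reagent, 10 min ambient, then luminescence.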
SMN2 splice up – increases expression of the SMN2 splice variant; HEK293 SMN2-luciferase splicing reporter, luminescence, 30-36 h; Potency, µM (top dose mostly 46.1 µM), usual class: activators; hit rate 2.8% among 210,000; AID 1458; also: nearly all actives have a fitted effect of over 55% in size
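HEK293 cells carry an SMN2 minigene-luciferase reporter in which exon 7 inclusion puts luciferase in frame. Cells were seeded at 2000 cells/well, attached for 10-12 hours, then exposed to compounds for 30-36 hours at 37C before ONE-Glo luminescence.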
Rab9 promoter act – activators of Rab9 promoter | Potency, µM (highest dose often 9.22 µM), most hits filed as activators | Huh7 Rab9 promoter-luciferase reporter, luminescence, 24 h | hit rate 2.8% among 320,000; also: nearly all actives have a fitted effect of over 60% in size
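Quantitative HTS format; Huh7 Rab9-luciferase reporter cells (1500/well) receive compound 2 h post-plating, incubate 24 h at 37 °C, then get luciferase reagent for 10 min before luminescence reading.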
A number is an active result; [ ] = another dose, or the depositor's remark. Only some compounds are listed: those with a hit (about 7.5% of all), similar ones and a draw of the others. Calls follow the shape of the dose curve; as a rule, active = well fitted curve in the direction sought with a large enough effect; inconclusive = small, poorly fitted or top-dose-only effect, or another doubt; inactive = no such curve, though single readings can be large; an effect the other way counts as inactive or inconclusive.

How did CC(C)C(=O)NCCc1nc2ccccc2n1C do in these assays?
ELG1 genotoxic: inactive; Luc counter: inactive; FLuc counter: inactive[2.3 µM]; NPC1 promoter act: inactive; SMN2 splice up: inactive; Rab9 promoter act: inactive

What do the screens show for `Cc1nn(CC(=O)N2CCN(c3ccccc3)CC2)c(=O)c2cc3cc(F)ccc3n12`?
FLuc counter: inactive; SMN2 splice up: inactive

How did Cc1ccc(Nc2nc(N/N=C/c3c[nH]c4ccccc34)nc(N3CCOCC3)n2)cc1 do in these assays?
ELG1 genotoxic: inactive; Luc counter: inactive; FLuc counter: inconclusive; NPC1 promoter act: inactive; SMN2 splice up: inactive; Rab9 promoter act: inactive

How did Cc1ccc(NC(=O)Nc2cnccn2)cc1C do in these assays?
ELG1 genotoxic: inactive; FLuc counter: 21µM; NPC1 promoter act: inactive; Rab9 promoter act: inconclusive

How did Cc1cc(Cl)ccc1OCC(=O)NNC(=O)c1cnccn1 do in these assays?
ELG1 genotoxic: inactive; Luc counter: inactive; FLuc counter: 16.9µM; NPC1 promoter act: inactive; SMN2 splice up: inactive; Rab9 promoter act: inactive

How did CCOC(=O)/C=C/c1cnn(-c2ccccc2)c1 do in these assays?
ELG1 genotoxic: inconclusive; Luc counter: inactive; FLuc counter: 15.1µM; NPC1 promoter act: inconclusive; Rab9 promoter act: inconclusive

Results for CCOC(=O)c1cnc(-c2ccccc2)nc1C(F)(F)F ?
ELG1 genotoxic: inactive; Luc counter: inactive; FLuc counter: inconclusive; NPC1 promoter act: inactive; SMN2 splice up: inactive; Rab9 promoter act: inactive

Results for CCc1ccc2oc(-c3ccc(C)c(NC(=O)Cc4ccccc4)c3)nc2c1 ?
FLuc counter: 4.78µM; SMN2 splice up: inactive

Results for CCOC(=O)Cc1c(C)nc2c(-c3ccccc3)c(C)[nH]n2c1=O ?
ELG1 genotoxic: inactive; Luc counter: inactive; FLuc counter: inactive; NPC1 promoter act: inactive; SMN2 splice up: inactive; Rab9 promoter act: inactive

How did COc1cc(-c2nc3ccccc3s2)ccc1O do in these assays?
ELG1 genotoxic: inconclusive; Luc counter: inactive; FLuc counter: 8.49µM; NPC1 promoter act: inactive; SMN2 splice up: inconclusive; Rab9 promoter act: inconclusive

What do the screens show for `Cc1ccc(/C=C2\Oc3c(ccc(O)c3CN3CCN(C)CC3)C2=O)cc1`?
ELG1 genotoxic: inactive; Luc counter: inactive; FLuc counter: inconclusive; NPC1 promoter act: inactive; SMN2 splice up: inactive; Rab9 promoter act: inactive

Results for Clc1nc2ccccc2cc1/C=N/Nc1nc2ccccc2[nH]1 ?
ELG1 genotoxic: inconclusive; Luc counter: inconclusive; FLuc counter: 0.19µM; NPC1 promoter act: 3.55µM; SMN2 splice up: 7.94µM; Rab9 promoter act: 2.51µM

Results for Cc1cc(=S)n(-c2ccccc2)n1C ?
ELG1 genotoxic: 16µM; Luc counter: inactive; FLuc counter: inactive; NPC1 promoter act: inactive; SMN2 splice up: inactive; Rab9 promoter act: inactive

Results for O=C(CSC1=NCCS1)Nc1nc2ccccc2s1 ?
ELG1 genotoxic: inactive; Luc counter: inactive; FLuc counter: 19µM; NPC1 promoter act: inactive; SMN2 splice up: inactive; Rab9 promoter act: inconclusive

What do the screens show for `COc1ccc(-c2cc(-c3cc(C)ccc3O)[nH]n2)cc1`?
ELG1 genotoxic: inconclusive; Luc counter: inactive; FLuc counter: 12µM; NPC1 promoter act: inactive; Rab9 promoter act: inactive

Results for COc1ccc(/C=C/C2=C[C@]3(C)C[C@]2(C)[C@H](c2ccc(OC)cc2)CC3=O)cc1 ?
Luc counter: inactive; SMN2 splice up: inactive

What do the screens show for `COc1ccc(-c2cc3c(=O)n(CC(=O)N4CCCCC4)ncn3n2)cc1`?
ELG1 genotoxic: inactive; FLuc counter: inconclusive; NPC1 promoter act: inactive; Rab9 promoter act: inactive

What do the screens show for `CCOC(=O)c1ccc(CN(Cc2ccc(Cl)cc2Cl)S(=O)(=O)c2ccc(F)c(C)c2)cc1`?
FLuc counter: inactive

What do the screens show for `Cc1ccc(C)c(Cn2c3ccccc3c3cnn(CC(=O)NC(C)CCc4ccccc4)c(=O)c32)c1` (configuration not stated)?
FLuc counter: inactive; SMN2 splice up: inactive

Results for Cn1nccc1C(=O)Nc1sc2c(c1C#N)CCCC2 ?
ELG1 genotoxic: inactive; FLuc counter: inconclusive; NPC1 promoter act: inactive; Rab9 promoter act: inactive

How did O=C(NC1CCCCC1)c1cc(-c2cccc(Cl)c2)on1 do in these assays?
ELG1 genotoxic: inconclusive; FLuc counter: inactive; NPC1 promoter act: inconclusive; Rab9 promoter act: inconclusive

How did CCC(=O)NCCc1nc2cc(NC(=O)c3ccc(Cl)cc3)ccc2n1C do in these assays?
ELG1 genotoxic: inconclusive; FLuc counter: 11µM; NPC1 promoter act: 1.8µM; Rab9 promoter act: 0.63µM

Results for CC(C)c1nc(CNC(=O)C2CCC(=O)N(CCc3ccc(Cl)cc3)C2)no1 (configuration not stated) ?
ELG1 genotoxic: inactive; FLuc counter: inactive; NPC1 promoter act: inactive; Rab9 promoter act: inactive

How did COC(=O)c1ccc(C(=O)NC(=S)Nc2nc3c(s2)CCCC3)cc1 do in these assays?
ELG1 genotoxic: inactive; Luc counter: inactive; FLuc counter: 15.1µM; NPC1 promoter act: 3.98µM; SMN2 splice up: inconclusive; Rab9 promoter act: inconclusive

Results for Cc1ccc(/C=C2\Sc3ccccc3C2=O)s1 ?
ELG1 genotoxic: inconclusive; Luc counter: inactive; FLuc counter: 0.426µM; NPC1 promoter act: inconclusive; SMN2 splice up: inconclusive; Rab9 promoter act: inconclusive

How did CN(C)c1cccc(C(=O)OCC(=O)c2ccc[nH]2)c1 do in these assays?
ELG1 genotoxic: inconclusive; FLuc counter: 10.7µM; NPC1 promoter act: 3.16µM; Rab9 promoter act: 1.41µM

What do the screens show for `O=C(O)c1cncc(C#Cc2ccccc2)c1`?
ELG1 genotoxic: inactive; FLuc counter: inconclusive; NPC1 promoter act: inactive; Rab9 promoter act: inactive

What do the screens show for `Fc1ccc2nc(Nc3nc4c(F)cc(F)cc4s3)sc2c1`?
ELG1 genotoxic: inactive; FLuc counter: 8.49µM; NPC1 promoter act: inconclusive; Rab9 promoter act: inactive

How did COc1ccc(-n2cc(C(=O)Nc3ccccc3C#N)c3ccccc3c2=O)cc1 do in these assays?
FLuc counter: inactive

Results for O=C(COc1ccccc1C(=O)Nc1ccccc1)NCCc1ccccc1 ?
ELG1 genotoxic: inactive; Luc counter: inactive; FLuc counter: inactive; NPC1 promoter act: inactive; SMN2 splice up: inactive; Rab9 promoter act: inactive

What do the screens show for `CCOC(=O)c1cc(C(=O)Nc2ccc(C)c(F)c2)nn1C`?
ELG1 genotoxic: inconclusive; Luc counter: inactive; FLuc counter: 7.6µM; NPC1 promoter act: 4µM; SMN2 splice up: inactive; Rab9 promoter act: 2.8µM

What do the screens show for `CC(C)(C)c1ccc(NC(=O)COc2ccc(-n3ccnc3)cc2)cc1`?
ELG1 genotoxic: inactive; Luc counter: inactive; FLuc counter: 15µM; NPC1 promoter act: inactive; Rab9 promoter act: inactive

What do the screens show for `O=C(CN1CCCc2ccccc21)N/N=C/c1ccccc1`?
ELG1 genotoxic: inactive; Luc counter: inactive; FLuc counter: inactive; NPC1 promoter act: inactive; SMN2 splice up: inactive; Rab9 promoter act: inactive

How did c1ccc(-c2csc(-n3cccn3)n2)cc1 do in these assays?
ELG1 genotoxic: inactive; Luc counter: inactive; FLuc counter: 27µM; NPC1 promoter act: inactive; SMN2 splice up: inactive; Rab9 promoter act: inactive

What do the screens show for `COc1ccc(-c2noc(N3CCCC(C(=O)Nc4ccc(C(C)=O)cc4)C3)n2)cc1` (configuration not stated)?
ELG1 genotoxic: inactive; FLuc counter: 11µM; NPC1 promoter act: inactive; Rab9 promoter act: inactive

Source: PubChem BioAssay (National Center for Advancing Translational Sciences (NCATS))
